# From PubChem BioAssay
# Compounds with a hit are over-represented: about 2.5% of the library has one in this group of screens.
# Casp6 inh = inhibitors of human caspase-6 | actives 0.53% (n = 350,000) | inhibition, % at 12.5 µM | P55212 | purified caspase-6, Z-VEID-R110 cleavage fluorescence;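 active = mean inhibition across replicates at least about 35%, with every replicate also reaching that limit, limit read from the data; inconclusive = only one of the two criteria met; inactive = neither criterion met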;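 also: 0% = median of neutral control wells and 100% = no fluorescence left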
# RAD52 inh = inhibitors of human RAD52 DNA annealing; P43351; inhibition, % at 18.7 µM; actives 0.46% (n = 360,000); recombinant RAD52 DNA annealing, FRET fluorescence;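 active = every replicate showing at least 50% inhibition; inconclusive = mean inhibition at least 50% but not in every replicate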
# NSD2 inh = inhibitors of human histone methyltransferase NSD2. O96028. NSD2 peptide methylation, AlphaScreen, 120 min. inhibition, % at 12.5 µM. actives 0.54% (n = 310,000). AID 743445; in the data active = inhibition above about 50%
# MLL AF4-AF9 inh = inhibitors of human MLL-AF4/AF9 interaction. inhibition, % at 10 µM. AID 651704. P42568. AlphaScreen, biotin-AF4 peptide binding to FLAG-AF9. actives 0.47% (n = 350,000);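 active = every replicate reaching a set inhibition limit, whatever the replicate mean, cut at about 25% in these data; inconclusive = mean inhibition reaches that limit but some replicates miss it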;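 also: 0% = plate neutral control median and 100% = total signal loss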
# Target sequence (P42568 whole entry, looked up): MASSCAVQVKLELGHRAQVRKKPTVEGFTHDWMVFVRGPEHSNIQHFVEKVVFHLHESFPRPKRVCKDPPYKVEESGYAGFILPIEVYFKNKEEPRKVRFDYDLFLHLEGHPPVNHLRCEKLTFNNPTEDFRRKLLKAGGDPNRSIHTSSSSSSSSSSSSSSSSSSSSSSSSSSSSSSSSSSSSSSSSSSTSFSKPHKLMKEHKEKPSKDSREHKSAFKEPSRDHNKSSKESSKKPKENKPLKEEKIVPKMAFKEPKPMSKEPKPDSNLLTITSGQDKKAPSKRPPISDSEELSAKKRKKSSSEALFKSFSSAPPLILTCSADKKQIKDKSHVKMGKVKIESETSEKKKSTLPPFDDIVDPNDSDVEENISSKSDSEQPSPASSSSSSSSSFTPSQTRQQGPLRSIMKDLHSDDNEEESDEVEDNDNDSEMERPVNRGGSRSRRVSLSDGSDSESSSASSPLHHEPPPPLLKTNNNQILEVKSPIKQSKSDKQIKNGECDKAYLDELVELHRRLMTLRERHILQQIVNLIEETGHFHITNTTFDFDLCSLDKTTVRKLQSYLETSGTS
# Ecoli rRNA inh = selective bacterial rRNA inhibition in E. coli. E. coli WT GFP vs humanized-ribosome RFP mutants, fluorescence, 24 h; stronger effect = lower value; DMSO median 0, no signal -100. GFP signal change (wild-type ribosome), % (no concentration beside the values). actives 1.6% (n = 350,000);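 active = significant combined selectivity score with lowered wild-type GFP, culture density cut under 30%, mutant RFP and density less affected; inactive = any of these conditions unmet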
# * = called active by the depositor; ? = inconclusive; / = not tested or not shown; ! = not active in a repeat.
SMILES,Casp6 inh,RAD52 inh,NSD2 inh,MLL AF4-AF9 inh,Ecoli rRNA inh
CCOC(=O)N1CCN(C(=O)COc2cccc3c2CCN(Cc2cccc(C)c2)C3=O)CC1,1,-1,2,-2,-25*
CC(C)C[C@H]1COCc2cn(nn2)CC[C@@H](Cc2ccccc2)C(=O)N1,-2,-5,/,-2,0
Cc1ccc(S(=O)(=O)N2CCC(C(=O)NCCN3CCOCC3)CC2)cc1C,-5,-14,4,-7,22
CCOC(=O)Cc1csc(NC(=S)NC(=O)c2ccccc2C)n1,-1,6,2,-1,-20*
CCC(C)n1c(=S)[nH]c2c(sc3ccc([N+](=O)[O-])cc32)c1=O (centres undefined),0,4,7,-5,-32*
CC(C)OCCCNC(=O)CN1C(=O)COc2ccc(S(=O)(=O)N3CCCCCC3)cc21,37*,-9,/,-2,0
COc1ccc(NC(=O)Nc2ccc3c(c2)C(=O)N([C@@H](C)CO)C[C@@H](C)[C@@H](CN(C)CC2CC2)OCCCC[C@@H](C)O3)cc1,-6,25,/,26*,0
C[C@@H]1CN([C@H](C)CO)S(=O)(=O)c2ccc(C#Cc3ccccn3)cc2O[C@H]1CN(C)Cc1ccccc1,1,-87,/,0,-13
CCOc1ccc(S(=O)(=O)N(C)c2ccc(OCC(=O)Nc3ccc4[nH]c(=O)[nH]c4c3)cc2)cc1,12,-11,-7,/,-32*
O=C(COC(=O)c1ccc([N+](=O)[O-])s1)Nc1ccc(Cl)cn1,6,-17,11,0,11
Cc1ccc(S(=O)(=O)OCC(=O)Nc2ccc(C(=O)O)c(O)c2)cc1,79*,-56,/,-5,/
COc1ccccc1C(=O)OCc1c(-c2ccccc2)ncc2ccccc12,-3,-29,/,-6,-25*
O=C(/C=C/c1cccs1)N1CCN(c2ccc(O)cc2)CC1,62*,2,6,-2,7
CC(=O)Nc1cccc2c1Cc1cc([N+](=O)[O-])ccc1-2,-2,-11,-2,0,-19*
Cc1ccccc1S(=O)(=O)N1CCCCN2[C@@H](CO)[C@H](c3ccc(-c4ccccc4)cc3)[C@@H]2C1,-2,71*,/,-1,/
O=C1CC(SCCc2nc3ccccc3[nH]2)C(=O)N1c1ccc(Cl)cc1 (centres undefined),/,/,3,/,/
Cc1[nH]nc(-c2ccc(O)cc2O)c1Oc1ccccc1,1,-15,3,5,-13*
O=C(NCCN1CCC(n2c(=O)[nH]c3ccccc32)CC1)N1c2ccccc2Sc2ccccc21,-3,40,/,13,-36*
Clc1ccccc1N1CCN(Cc2c[nH]c3ccccc23)CC1,2,7,4,12,-45*
CCOC(=O)c1c(C)oc2c1c(C=NCC1CCCO1)c(O)c1ccccc12 (centres undefined),/,/,99*,/,/
O=C(Nc1cc(S(=O)(=O)N2CCOCC2)ccc1N1CCOCC1)c1ccccc1[N+](=O)[O-],0,-9,0,2,6
CO[C@@H]1CN(C)C(=O)c2ccc(NC(C)=O)cc2OC[C@H](C)N(C(=O)Cc2ccccn2)C[C@H]1C,0,-25,/,1,1
O=C(C[C@@H]1CC[C@@H]2[C@H](COC[C@H](O)CN2Cc2cccc(Cl)c2)O1)NCC1CCCCC1,1,-5,/,0,-33
Cc1cc(C)[n+](-c2ccc(Oc3ccccc3)c(S(=O)(=O)[O-])c2)[nH]1,41*,-10,0,-2,1
Cc1csc(SC(C)c2nc3scc(-c4ccccc4)c3c(=O)[nH]2)n1 (centres undefined),5,-7,6,-2,-24*
SMILES,Casp6 inh,RAD52 inh,NSD2 inh,MLL AF4-AF9 inh,Ecoli rRNA inh
O=S(=O)(N[C@H]1CC[C@@H](CCn2cc(-c3cccc(F)c3)nn2)O[C@@H]1CO)c1ccc(F)cc1,0,5,/,-2,-8
O=C(N/N=C/c1ccc(O)c(O)c1)c1ccc(CSc2cccc3cccnc23)cc1,4,-4,10,/,-16*
Cc1cc2cc(CNC(=O)NC3CCCCC3)ccc2[nH]1,/,/,37,/,/
C[C@@H]1CCCCO[C@H](CN(C)CC2CCCCC2)[C@H](C)CN([C@@H](C)CO)C(=O)c2cc(NS(=O)(=O)c3ccc(Cl)cc3)ccc2O1,/,/,/,/,-55
S=C(NCCc1ccccc1)Nc1cccc2cnccc12,1,-10,4,2,-27*
Cc1nn(Cc2ccccc2)c(C)c1NC(=O)CSc1nnc(-c2cc(Cl)ccc2O)n1C,4,14,4,5,-20*
O=C(O)c1ccc(S(=O)(=O)/N=C2\C=C(Nc3ccccc3F)C(=O)c3ccccc32)cc1,99*,6,120*,13,-55
O=C(Nc1ccccc1F)N1CCCCN2[C@H](CO)[C@H](c3ccc(-c4cccnc4)cc3)[C@@H]2C1,0,4,/,-5,0
COC(=O)C1=CN(Cc2ccc(OC)cc2)C=C(C(=O)OC)C1c1ccsc1,-3,-16,-13,-26,-22*
CN1c2ccc(-c3cccc(F)c3)cc2[C@@H]2[C@@H](CCN2S(=O)(=O)c2cccc(F)c2)[C@H]1CO,2,29,/,1,-1
COc1ccc(NC(=O)N2CCCCN3[C@H](CO)[C@H](c4ccc(C5=CCCC5)cc4)[C@@H]3C2)cc1,-1,4,/,-6,/
COc1cccc(-c2ccc(C3[C@H]4CNC[C@@H]3N4C(=O)Nc3ccccc3Cl)cc2)c1 (some centres undefined),3,51*!,/,-3,-2
Nc1ccc(C2(c3ccc(N)cc3)c3ccccc3C(=O)c3ccccc32)cc1,4,-26,-1,1,-32*
Cc1ccc(-c2nnnn2-c2ccc(C)cc2)cc1,0,0,2,-1,-9
O=C(C(=O)N1CCC(CNS(=O)(=O)c2ccc(F)c(F)c2)CC1)c1cc2ccccc2o1,1,-26,0,3,-12*
O=C(CSc1nc2ccc(Cl)cc2[nH]1)NCCc1ccccc1,-2,-20,-1,-1,-9
Cn1ncc(Br)c1C(=O)N1CCCC1,1,2,-1,-1,13
CSCCC(NC(=O)c1ccccc1)C(=O)NCCCSc1ccccc1 (centres undefined),4,3,0,1,-23*
NCC[C@H]1CC[C@@H](NC(=O)CCN2CCCCC2)[C@H](CO)O1,-2,6,/,59*,3
O=C(COc1ccc(/C=C\[N+](=O)[O-])cc1)N1CCOCC1,-4,-7,/,-7,18
